According to PubChem BioAssay AID1645882 (National Center for Advancing Translational Sciences (NCATS), 2021):
Where “and” joins values, the source holds several entries; their conditions need not be identical. Identical values can stand only once. In all, about 16,000 compounds went through this assay and about 120 (0.75%) were called active. About 4% were inconclusive and are not listed. Calls come from the whole dose curve; as a rule, active = well fitted inhibition curve with a large enough effect; inconclusive = small, poorly fitted or top-dose-only effect; inactive = no such curve, though single readings can be large or run the other way. This excerpt belongs to a sample that is enriched for actives. Some structures have more than one record in an assay (separate samples or runs), and their calls can disagree.

Target: Rap guanine nucleotide exchange factor 3 (Homo sapiens) (UniProt O95398)
Sequence (O95398 whole entry, looked up): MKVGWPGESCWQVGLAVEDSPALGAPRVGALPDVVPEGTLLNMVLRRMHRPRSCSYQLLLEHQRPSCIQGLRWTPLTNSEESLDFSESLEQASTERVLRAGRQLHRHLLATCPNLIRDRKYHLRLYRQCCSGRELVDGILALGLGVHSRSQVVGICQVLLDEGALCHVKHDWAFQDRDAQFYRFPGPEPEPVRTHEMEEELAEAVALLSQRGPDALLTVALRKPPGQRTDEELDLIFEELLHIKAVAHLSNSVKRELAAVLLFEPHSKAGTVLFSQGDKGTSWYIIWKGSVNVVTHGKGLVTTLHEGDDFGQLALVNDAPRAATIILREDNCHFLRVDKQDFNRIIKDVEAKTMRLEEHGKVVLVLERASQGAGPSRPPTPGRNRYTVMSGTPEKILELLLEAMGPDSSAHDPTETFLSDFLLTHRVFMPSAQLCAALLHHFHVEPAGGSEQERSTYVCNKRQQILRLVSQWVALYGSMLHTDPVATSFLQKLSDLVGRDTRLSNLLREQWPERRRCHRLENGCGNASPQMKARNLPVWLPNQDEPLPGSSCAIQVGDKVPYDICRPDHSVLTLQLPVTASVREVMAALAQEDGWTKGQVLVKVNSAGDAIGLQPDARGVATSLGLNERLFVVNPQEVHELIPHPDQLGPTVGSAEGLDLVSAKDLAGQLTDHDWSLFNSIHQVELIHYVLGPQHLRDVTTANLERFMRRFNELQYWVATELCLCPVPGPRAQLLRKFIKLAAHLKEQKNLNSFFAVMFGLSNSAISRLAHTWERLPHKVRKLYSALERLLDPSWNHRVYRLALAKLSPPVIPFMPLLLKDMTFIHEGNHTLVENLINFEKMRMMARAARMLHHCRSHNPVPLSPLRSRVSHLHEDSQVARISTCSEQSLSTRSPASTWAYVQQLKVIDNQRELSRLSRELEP
Assay: Validation qHTS for antagonist of cAMP-regulated guanine nucleotide exchange factor 3 (EPAC1); note: nearly all actives have a fitted effect of over 75% in size;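 for activity change, negative = inhibition: plate controls were DMSO for no effect and ATA control for full effect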
Conditions: EPAC1 Rap1B-BODIPY-GDP exchange, fluorescence; series mostly up to 150 µM; activity change, negative = inhibition: at the top concentration
Method in brief: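 Nucleotide exchange followed as fluorescence loss when BODIPY-GDP leaves Rap1B (480 nm excitation, 540 nm emission), read at 5 min intervals over 30 min. Reaction: 100 nM EPAC1, 250 nM RAP1B-BODIPY-GDP, 50 uM GDP; ATA and DMSO define normalization.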
Potency is the fitted concentration of half-maximal effect.

SMILES	activity change, negative = inhibition	Potency
Cc1cc(C)n(-c2cccc(C(=O)NCC3Cc4cccc(-c5cccnc5)c4O3)c2)n1 (stereo not drawn)	6.83% (inactive)	–
O=C1c2c(O)cccc2[C@H]([C@@H]2O[C@H](CO)[C@@H](O)[C@H](O)[C@H]2O)c2cc(CO)cc(O)c21	4.72% (inactive)	–
OCC1OC(n2cnc3c(=S)nc[nH]c32)C(O)C1O (stereo not drawn)	12.5% (inactive)	–
Oc1c(Cl)cc(Cl)c(Cl)c1Cc1c(O)c(Cl)cc(Cl)c1Cl	–	56.2 µM (active) and inactive
c1cncc(CNc2nc(-c3ccc4c(c3)OCO4)nc3ccccc23)c1	-1.58% (inactive)	–
CC(C)C[C@@H](CO)N1CCN(CCc2ccccc2)CCC1=O	0.539% (inactive)	–
CC(C)C[C@@H](CO)N1CCN(Cc2ccccc2)CCC1=O	–	inactive
COc1ccc(-n2c(=O)c(-c3ccc(F)cc3)nc3cnc(N4CCNCC4)nc32)cc1	–	inactive
CN(C)c1ccc(/C=C/c2ccnc3c2ccc2ccccc23)cc1	26.6% (inactive)	–
COc1cc([C@@H]2c3cc4c(cc3C(OC3OC5COC(C)OC5C(O)C3O)C3COC(=O)[C@@H]32)OCO4)cc(OC)c1O (stereo partly drawn)	11.4% (inactive)	–
Cc1ncc2c(c1CNC(=O)c1ccc3c(c1)OCO3)CCN(C(=O)c1cccc(-n3cccn3)c1)C2	–	inactive
COc1ccc2[nH]cc(CCO)c2c1	4.85% (inactive)	–
c1ccc(Cc2nnc3n2CCN(Cc2cnc(-c4ccccc4)s2)CC3)cc1	20.3% (inactive)	–
O=C(O)/C=C/c1ccc(O)c(O)c1	–	inactive
O=C(Nc1ccc(Cl)cc1)Nc1ccc(Cl)c(Cl)c1	-10.1% (inactive)	–
COCc1c(C(=O)NC2CCCCC2)cnn1-c1nccc(-c2cc(C)sc2C)n1	-11.3% (inactive)	–
CC(=O)c1ccc2oc3ccccc3c(=O)c2c1	-1.3% (inactive)	–
O=c1cc(-c2ccc(O)cc2)oc2cc(O[C@H]3OC(CO)C(O)C(O)C3O)cc(O)c12 (stereo partly drawn)	5.46% (inactive)	–
Cc1cc(-c2ccnc(-n3ncc(C(=O)NCCc4cccnc4)c3C)n2)c(C)s1	6.29% (inactive)	–
Fc1ccc(N2CCN(Cc3ccc4c(c3)CN(Cc3cccn3-c3cccnc3)CCO4)CC2)cc1	-5.67% (inactive)	–
COc1c(O)cc2c(=O)oc3c(OC)c(O)cc4c(=O)oc1c2c34	-29.8% (inactive)	–
NCCC(=O)N[C@H](Cc1cnc[nH]1)C(=O)O	7.46% (inactive)	–
COc1ccc(CN2CCC(n3cc(C(=O)N4CCCC4)nn3)CC2)c(OC)c1C	13% (inactive)	–
CC(C)(C)OC(=O)NS(=O)(=O)NOCc1ccccc1	18.2% (inactive)	–

SMILES	activity change, negative = inhibition	Potency
Nc1ncnc2c1nc(Br)n2[C@@H]1O[C@H]2COP(=O)(O)O[C@@H]2[C@@H]1O	–	2.82 µM (active)
COc1cc2c(cc1OC)C1C(=O)c3ccc4c(c3OC1CO2)C=CC(C)(C)O4 (stereo not drawn)	-27.3% (inactive)	–
C=C1c2c(Cl)ccc(O)c2C(O)=C2C(=O)[C@]3(O)C(O)=C(C(N)=O)C(=O)C(N(C)C)C3C(O)C12 (stereo partly drawn)	-0.56% (inactive)	–
O=S(=O)(NCc1nc(N2CCCC2)c2cc(Cl)ccc2n1)c1ccccc1OC(F)(F)F	-4.38% (inactive)	–
Cc1cc(=O)oc2c(O)c(O)ccc12	1.89% (inactive)	–
Cc1ncc2c(c1CNC(=O)c1ccsc1)CCN(C(=O)c1c(F)cccc1Cl)C2	8.26% (inactive)	–
CC(Oc1ccccc1)C(=O)NCC1Cc2cc(F)cc(-c3ccccn3)c2O1 (stereo not drawn)	0.154% (inactive)	–
Nc1nc2c(nc(Br)n2[C@@H]2O[C@H]3COP(=O)(O)O[C@H]3[C@@H]2O)c(=O)[nH]1	-21.7% (inactive)	–
C[C@H](NC(=O)/C(C#N)=C/c1ccc(O)c(O)c1)c1ccccc1	–	89.1 µM (active) and inactive
Cc1nc(NCc2cccc3c2OCO3)sc1-c1ccn(CC2CCCN(C)C2)n1 (stereo not drawn)	11.6% (inactive)	–
O=C(c1cccnc1)C1CCCN(Cc2ccc3c(c2)CN(C(=O)c2cccc(Cl)c2)CCO3)C1 (stereo not drawn)	15.7% (inactive)	–
Cc1cccc(CNC(=O)c2cnn(-c3nccc(-c4ccccc4F)n3)c2C)n1	18.3% (inactive)	–
CO[C@H]1C=CO[C@@]2(C)Oc3c(C)c(O)c4c(O)c(c(C=NN5CCN(C)CC5)c(O)c4c3C2=O)NC(=O)C(C)=CC=C[C@H](C)[C@H](O)[C@@H](C)[C@@H](O)[C@@H](C)[C@H](OC(C)=O)[C@H]1C	11% [at 39.6 µM] (inactive)	–
Cc1cccc(CNc2ccnc(-c3ccccc3Cl)n2)c1	-8.78% (inactive)	–
O=C(OC[C@H]1O[C@@H](OC(=O)c2cc(O)c(O)c(OC(=O)c3cc(O)c(O)c(O)c3)c2)[C@H](OC(=O)c2cc(O)c(O)c(OC(=O)c3cc(O)c(O)c(O)c3)c2)[C@@H](OC(=O)c2cc(O)c(O)c(OC(=O)c3cc(O)c(O)c(O)c3)c2)[C@@H]1OC(=O)c1cc(O)c(O)c(OC(=O)c2cc(O)c(O)c(O)c2)c1)c1cc(O)c(O)c(OC(=O)c2cc(O)c(O)c(O)c2)c1	–	11.2 µM (active)
O=C[C@H](O)[C@@H](O)[C@H](O[C@H]1O[C@H](CO)[C@@H](O[C@H]2O[C@H](CO)[C@@H](O)[C@H](O)[C@H]2O)[C@H](O)[C@H]1O)[C@H](O)CO	23% (inactive)	–
c1ccc2c(N3CCCCCC3)nc(CN3CCCCC3c3nccs3)nc2c1 (stereo not drawn)	11.8% (inactive)	–
O=C1CC[C@@H](CN(Cc2cccnc2)C2CCN(c3ccc(NC(=O)c4cnccn4)cc3)CC2)N1	-4.84% (inactive)	–
NC(C(=O)O)c1cc(O)cc(O)c1 (stereo not drawn)	23.2% (inactive)	–
O=c1c(-c2ccc(Cl)cc2)nc2cnc(N3CCNCC3)nc2n1CCc1ccccc1	-11.2% (inactive)	–
Nc1cc(N)cc(N)c1	–	44.7 µM (active)
COc1cc(=O)n2c(c1C(=O)N(C)Cc1ccsc1)CCN(Cc1c(C)nc3sccn13)CC2	6.92% (inactive)	–
COc1cc(-c2ccc(N=Nc3ccc4c(S(=O)(=O)O)cc(S(=O)(=O)O)c(N)c4c3O)c(OC)c2)ccc1N=Nc1ccc2c(S(=O)(=O)O)cc(S(=O)(=O)O)c(N)c2c1O	12.3% [at 27.4 µM] (inactive)	31.6 µM (active)
CCCOC(=O)c1cc(O)c(O)c(O)c1	-15.6% (inactive)	–

SMILES	activity change, negative = inhibition	Potency
C=CC(C)(C)c1[nH]c2ccccc2c1C1=C(O)C(=O)C(c2c[nH]c3c(CC=C(C)C)cccc23)=C(O)C1=O	–	56.2 µM (active)
CCCCCCCCCCC/C=C\C/C=C\CCCC(=O)O	-8.31% [at 15.3 µM] (inactive)	–
Cc1cccc2[nH]cc(/C=C3/C=Nc4ccccc43)c12	-26.7% (inactive)	–
CC(=O)N[C@@H](Cc1c[nH]c2ccccc12)C(=O)O	–	inactive
COC(=O)C[C@H]1c2ccccc2S(=O)(=O)N1Cc1ccc(OC)cc1	8.68% (inactive)	–
COc1ccc(-c2nc3cnc(Nc4ccccc4)nc3n(Cc3cccs3)c2=O)cc1	-3.69% (inactive)	–
Oc1cc(O)c2c(c1)O[C@H](c1ccc(O)c(O)c1)[C@H](O)C2	–	79.4 µM (active)
CCCCCCCCCCCCCCCCSCC(COC)COP(=O)([O-])OCC[N+](C)(C)C (stereo not drawn)	5.55% (inactive)	–
CS(=O)(=O)OCCCNCCCOS(C)(=O)=O	27.9% (inactive)	–
CC(C)=CCC1=C(O)c2ccccc2C(=O)C1=O	–	inactive
CC1(C)S[C@@H]2[C@H](NC(=O)C(N)c3ccccc3)C(=O)N2[C@H]1C(=O)OC1OC(=O)c2ccccc21 (stereo partly drawn)	8.83% [at 75.8 µM] (inactive)	–
COc1ccc2c(c1)c(CC(=O)O)c(C)n2Cc1ccc(Cl)cc1	–	inactive
OCCN1CCN(CCCN2c3ccccc3Sc3ccc(Cl)cc32)CC1	–	inactive
COc1ccc2c(c1)[C@@]1(C)CCC[C@](C)(CO)C1CC2 (stereo partly drawn)	-3.59% (inactive)	–
O=S(=O)(NCc1ccccc1)[C@@H]1CC2C=CC1C2 (stereo partly drawn)	0.734% (inactive)	–
COc1cc(O)c(C(=O)c2ccccc2)cc1S(=O)(=O)O	21.5% (inactive)	–
CCOC(=O)Cc1cccc(-c2cc(CCCCCCc3ccc(O[C@H]4O[C@H](COC(C)=O)[C@@H](OC(C)=O)[C@H](OC(C)=O)[C@@H]4OC(C)=O)c(-c4cccc(CC(=O)OCC)c4)c3)ccc2O[C@H]2O[C@H](COC(C)=O)[C@@H](OC(C)=O)[C@H](OC(C)=O)[C@@H]2OC(C)=O)c1	16.7% (inactive)	–
O=C(O)C1=CC(=C(c2ccc(O)c(C(=O)O)c2)c2ccc(O)c(C(=O)O)c2)C=CC1=O	–	56.2 µM (active) and 1.58 µM (active)
COc1cc(N)c(N)cc1OC	22.6% (inactive)	–
O=C(Nc1ccc(/C=C/c2ccc(NC(=O)c3cc(S(=O)(=O)O)c4cccnc4c3O)cc2S(=O)(=O)O)c(S(=O)(=O)O)c1)c1cc(S(=O)(=O)O)c2cccnc2c1O	–	44.7 µM (active)
CC(=O)/C=C/c1ccc2c(c1)S(=O)(=O)N(C1CCCC1)[C@H]2CC(C)=O	–	56.2 µM (active)
Nc1c(S(=O)(=O)O)cc(Nc2ccc(Nc3nc(Cl)nc(Nc4ccc(S(=O)(=O)O)cc4)n3)c(S(=O)(=O)O)c2)c2c1C(=O)c1ccccc1C2=O	–	22.4 µM (active)
CCCCC(CC)COC(=O)CC(C(=O)OCC(CC)CCCC)S(=O)(=O)O (stereo not drawn)	–	56.2 µM (active) and 25.1 µM (active)
CCCc1nc(C(C)(C)O)c(C(=O)OCc2oc(=O)oc2C)n1Cc1ccc(-c2ccccc2-c2nn[nH]n2)cc1	20.8% (inactive)	–
